TbREL1 primary: TbREL1 inhibition, primary screen; P86926; TbREL1 RNA ligation, FRET fluorescence; inhibition, % at 9.66 µM; 89,000 compounds, 0.49% hits; AID 1117264;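 active = inhibition above the mean inhibition across all screened compounds plus 3 SD, cut at about 11% in these data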;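 also: 0% = plate median of test wells and 100% = NSC42067 control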
Target sequence (P86926 whole entry, looked up): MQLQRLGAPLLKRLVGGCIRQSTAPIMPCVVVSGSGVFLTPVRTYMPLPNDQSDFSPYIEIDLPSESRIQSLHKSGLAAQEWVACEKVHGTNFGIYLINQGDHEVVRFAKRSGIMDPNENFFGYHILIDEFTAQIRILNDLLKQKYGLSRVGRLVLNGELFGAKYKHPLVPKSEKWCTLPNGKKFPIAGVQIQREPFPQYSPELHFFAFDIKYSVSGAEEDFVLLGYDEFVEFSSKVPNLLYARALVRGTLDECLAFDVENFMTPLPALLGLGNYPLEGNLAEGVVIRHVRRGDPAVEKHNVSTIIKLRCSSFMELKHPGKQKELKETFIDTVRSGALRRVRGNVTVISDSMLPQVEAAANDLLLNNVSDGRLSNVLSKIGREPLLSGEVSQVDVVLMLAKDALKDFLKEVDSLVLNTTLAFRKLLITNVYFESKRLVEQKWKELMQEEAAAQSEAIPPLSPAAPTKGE
TbREL1 conf: TbREL1 inhibition, confirmation | TbREL1 RNA ligation, FRET fluorescence | AID 1117282 | shares compounds with TbREL1 primary | inhibition, % at 9.66 µM | 390 compounds, 37% hits;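 active = mean inhibition across replicates above a set limit taken from the earlier primary screen, cut at about 11% in these data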;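 also: 0% = REL1 with substrate and DMSO and 100% = REL1 plus control inhibitor NSC42067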
Starred values were filed as active, the others as inactive. The sample as a whole holds a higher share of hits than the screen did.

Screening CCCCNC(=O)C[C@H]1C[C@@]2(C(=O)OC)C(=C[C@H](C3CCCC3)O[C@@H]2C)N(Cc2cccc3ccccc23)C1=O returned TbREL1 primary 4.6.
O=C(Nc1cccs1)Nc1c(F)cc(F)cc1Br was read as TbREL1 primary -0.3.
Cc1ccc(-c2cc(-c3nnc(SCC(=O)NC4CCCCC4)n3N)[nH]n2)cc1 was read as TbREL1 primary 1.9.
Screening COc1ccc(CN2C(=O)c3cccnc3C2Nc2cc(Cl)ccc2OC)cc1 (stereo not given) returned TbREL1 primary 31.8* and TbREL1 conf 41.3*.
`O=C(N/N=C/c1sc(N2CCOCC2)nc1-c1ccccc1)c1ccccc1O` gave TbREL1 primary 2.5.
`CCCN1CCCCC(NC(=O)c2ccc(-c3ccccc3)cc2)C1=O` (stereo not given) gave TbREL1 primary 0.6.
`O=C(Nc1nc2ncccn2c1-c1ccc(F)cc1)c1ccccc1` gave TbREL1 primary 9.7.
COc1cccc(CN(C)C(=O)[C@H]2O[C@@H](n3cnc4c(=O)[nH]c(N)nc43)[C@H](O)[C@@H]2O)c1 was read as TbREL1 primary 14.1* and TbREL1 conf 19.3*.
Cc1ccc(NC(=O)OC2CC3CC2[C@H]2CCCCN2[C@H]3Cc2ccccc2)cc1 (stereo not given in full) was read as TbREL1 primary 2.2.
For CCCNC(=O)C/C(C)=N/NC(=O)C(=O)Nc1ccccn1 the results were TbREL1 primary 2.5.
C/C(=N\NC(=O)C1CC1)c1ccc(OC(F)F)cc1 was read as TbREL1 primary 16.4* and TbREL1 conf 4.2.
Nc1ccc2c(c1)nnn2-c1ccccc1 was read as TbREL1 primary -0.8.
Brc1ccc(COc2cccc3cccnc23)cc1 was read as TbREL1 primary 4.1.
Screening O=C(CSc1nnc(SCc2cccc3ccccc23)s1)Nc1ccc(S(=O)(=O)Nc2nccs2)cc1 returned TbREL1 primary -5.0.
Screening Nc1ccc(-c2nc3ccc(-c4nc5ccccc5o4)cc3[nH]2)cc1 returned TbREL1 primary 2.9.
For Cc1ccc(CNCCC2=CCCCC2)cc1 the results were TbREL1 primary 11.1*.
`CCN=c1scc(C)n1/N=C/c1ccc(O)c(O)c1O` gave TbREL1 primary 13.1* and TbREL1 conf 24.3*.
For O=C(OCC#CCSc1nnc(-c2cccc(F)c2)o1)c1ccc(F)cc1 the results were TbREL1 primary -4.0.
For O=C(CSc1nnc(SCc2cccc3ccccc23)s1)Nc1ccc(Oc2ccccc2)cc1 the results were TbREL1 primary 1.1.
COc1cc(Cn2cc([C@]34C[C@H]5C(=O)N(C)CC(=O)N5[C@H]3N(S(=O)(=O)c3ccccc3)c3ccccc34)c3ccccc32)cc(OC)c1 was read as TbREL1 primary -2.3.
COc1ccccc1CNC(=O)COC(=O)CC1CC2CCC1C2 (stereo not given) was read as TbREL1 primary 5.0.
For COc1cccc(C(=O)n2ccc3ccc(-c4ccc5ccn(Cc6ccccc6)c5c4)cc32)c1 the results were TbREL1 primary -4.1.
`COC(=O)[C@]12CCCCC=C1N(Cc1ccc(OC)cc1)C(=O)[C@@H]2CC(=O)NCCCCc1ccccc1` gave TbREL1 primary -1.9.
Screening Cc1cc(NS(=O)(=O)c2ccc(NC(=O)CSc3nnc(-c4ccncc4)n3Cc3ccco3)cc2)nc(C)n1 returned TbREL1 primary 34.8* and TbREL1 conf 0.0.
C/C(CC(=O)Nc1ccccn1)=N\NC(=O)c1ccccc1O was read as TbREL1 primary 22.3* and TbREL1 conf 5.2.
O=C(NC1CCCCC1)O[C@H]1CC[C@@]23CCCN2C(=O)CCC[C@H]3C1 was read as TbREL1 primary 4.1.
`COc1ccc(-n2c(SCC(=O)NNC(=S)Nc3ccc(C)cc3)nnc2-c2ccccc2)cc1` gave TbREL1 primary -9.3.
`Nc1nc(Cl)nc2c1ncn2[C@@H]1O[C@H](CO)[C@@H](O)[C@@H]1F` gave TbREL1 primary 0.6.
O=S1(=O)N[C@@H](Cc2ccccc2)COc2cccc(N3CCN(Cc4ccccc4F)CC3)c21 was read as TbREL1 primary -0.3.
`O=C(O)CCCNC(=O)Nc1ccccc1` gave TbREL1 primary 0.9.
`CCOc1ccc(-c2cc(C(C)=O)c3n(c2=O)CCC3)cc1` gave TbREL1 primary 5.9.
CCN1C(=NCC(C)C)N[C@@H](c2cccc(C(F)(F)F)c2)C(C(=O)OC)=C1C was read as TbREL1 primary 10.6.
`COC(=O)C1=C(C)N(Cc2ccc(C(F)(F)F)cc2)C(=NCc2ccccc2C(F)(F)F)NC1c1ccccc1` (stereo not given) gave TbREL1 primary 12.6* and TbREL1 conf 14.1*.
`COC(=O)C1=C(C)N(Cc2ccc(C(F)(F)F)cc2)C(=NCc2ccccc2C(F)(F)F)NC1c1cccc(Cl)c1` (stereo not given) gave TbREL1 primary 15.9* and TbREL1 conf 20.0*.
`Nc1scn[n+]1Cc1cccc2cccnc12` gave TbREL1 primary 1.9.
`COC(=O)[C@]12C[C@H](CC(=O)N3CCCC3)C(=O)N(Cc3cccc4ccccc34)C1=C[C@H](C(C)(C)C)O[C@@H]2C` gave TbREL1 primary 1.2.
Screening COC(=O)[C@]12C[C@H](CC(=O)NCc3cccs3)C(=O)N(CCC3=CCCCC3)C1=C[C@H](C1CCCC1)O[C@@H]2C returned TbREL1 primary -3.1.
`Nc1ccc(-c2nc3ccc(N)cc3[nH]2)cc1` gave TbREL1 primary 18.4* and TbREL1 conf 36.3*.
CCOC(=O)c1nn(-c2ccc(C)cc2)c(=O)c2c(N)scc12 was read as TbREL1 primary 1.0.
For CCCC1CCC2(CCCN2CCOC(=O)Nc2ccccc2OC)CC1 (stereo not given) the results were TbREL1 primary -2.1.
`O=C(Nc1nc2ncccn2c1-c1ccccc1)c1ccc(F)cc1` gave TbREL1 primary 0.8.
Screening COC(=O)C1=C(C)N(Cc2ccccc2)C(=O)N[C@H]1c1ccccc1 returned TbREL1 primary -1.0.
`O=C(Cc1ccccc1)NCCN1CCCC1` gave TbREL1 primary -0.5.
Screening CCCCCCCCN1C(=O)[C@@H](CC(=O)N2CCOCC2)C[C@@]2(C(=O)OC)C1=C[C@H](C(C)C)O[C@@H]2C1CC1 returned TbREL1 primary -4.2.
Screening NC(Cc1ccc(C(F)(F)F)cc1)c1csc(NC(=O)Nc2ccccc2Cl)n1 (stereo not given) returned TbREL1 primary 5.0.
CC(C)[C@H](NC(=O)OCc1ccccc1)C(=O)N[C@@H](Cc1ccccc1)C1(O)CN(C)C(C(=O)NCc2ccccn2)CO1 (stereo not given in full) was read as TbREL1 primary -0.8.
COC(=O)C1=C(C)N(Cc2ccccc2C(F)(F)F)C(=NCc2ccc3c(c2)OCO3)NC1c1cccc(F)c1 (stereo not given) was read as TbREL1 primary 13.3* and TbREL1 conf 18.1*.
For O=C(NCc1ccccc1)O[C@H]1CC[C@@]23CCCN2C(=O)CCC[C@H]3C1 the results were TbREL1 primary 4.2.
C[C@@H]1CN(c2ccc(N3CCNC[C@@H]3C)cc2C#N)CCN1Cc1ccccc1 was read as TbREL1 primary 1.8.
`COc1ccc(-c2cnc(N)n2CC2CCCO2)cc1` (stereo not given) gave TbREL1 primary -0.3.
`CCC(C)NS(=O)(=O)c1ccc(F)c(C(=O)Nc2c(F)cc(F)cc2Br)c1` (stereo not given) gave TbREL1 primary 19.0* and TbREL1 conf 1.8.
`C/C(=N\NC(=O)C1CC1)c1ccc(C)c(C)c1` gave TbREL1 primary -1.9.
Screening Cn1ccc2c(N3CCCCCCC3)cc3c(c21)C1CCC3O1 (stereo not given) returned TbREL1 primary -5.0.
`CN1CCN(C(=O)OC2CC3CC2[C@H]2CCCCN2C3=O)CC1` (stereo not given in full) gave TbREL1 primary 0.5.
For Cc1ccc(NC(=O)CNCc2ccccc2OCC(=O)Nc2ccc(I)cc2)cc1 the results were TbREL1 primary 5.6.
